# Experimental data: PubChem BioAssay AID1159554 (Broad Institute, 2015)
# Among all 94,000 compounds or so, about 2,100 (2.2%) were called active. Many of the other results were omitted from the sample, so actives are more common in it than they were. Unmarked numbers belong to inactive results. Cut-off read from the data, not from the text of the source: active = activity change below about -80%; inconclusive = no clear call, values can overlap the other calls; inactive = above that.
# Assay: P. falciparum Dd2 growth inhibitors, primary screen, SYBR Green fluorescence, single dose replicates (AID 1159554)
# Settings: 72 h, at 10 µM, hits give low values
row,Compound,activity change
1,Cc1noc(C)c1NC(=O)Nc1ccc2c(c1)CC(=O)N([C@@H](C)CO)C[C@@H](C)[C@H](CN(C)Cc1ccc(Oc3ccccc3)cc1)O2,-81.8% (active)
2,O=C(C[C@@H]1CC[C@H]2[C@@H](COC[C@H](O)CN2S(=O)(=O)c2ccccc2)O1)NCCN1CCCC1,-4.83%
3,C[C@@H]1CCCCO[C@H](CN(C)C(=O)Nc2cccc3ccccc23)[C@@H](C)CN([C@H](C)CO)C(=O)c2cc(NC(=O)Nc3ccc4c(c3)OCO4)ccc2O1,-49.2%
4,COc1ccc(NC(=O)Nc2ccc3c(c2)C(=O)N([C@H](C)CO)C[C@@H](C)[C@H](CN(C)Cc2ccc(Cl)c(Cl)c2)OCCCC[C@@H](C)O3)cc1,-83.8% (active)
5,CCS(=O)(=O)N1CC(=O)N2[C@H](CO)[C@@H](c3ccc(C#CC4CCCC4)cc3)[C@@H]2C1,-15.8%
6,CC(C)NC(=O)N(C)C[C@H]1OCCCC[C@@H](C)Oc2ccc(NC(=O)C3CCCCC3)cc2C(=O)N([C@H](C)CO)C[C@H]1C,-37.9%
7,CN(C)CC#Cc1ccc([C@@H]2[C@H](CO)N3CCCCN(C(=O)Nc4ccc(F)cc4)C[C@@H]23)cc1,-18.7%
8,C[C@@H]1CN([C@H](C)CO)S(=O)(=O)c2ccc(-c3ccccc3)cc2O[C@@H]1CN(C)CC1CC1,-40.4%
9,COc1cccc(-c2ccc([C@@H]3[C@@H](CO)N(C(=O)c4ccccn4)[C@H]3C#N)cc2)c1,-11.6%
10,CC(C)NC(=O)Nc1ccc2c(c1)CC(=O)N([C@H](C)CO)C[C@@H](C)[C@@H](CN(C)Cc1ccc(C(=O)Nc3ccccc3N)cc1)O2,-49.7%
11,COc1cccc(NC(=O)C[C@@H]2CC[C@@H]3[C@H](COc4ccc(NC(=O)C5CCOCC5)cc4C(=O)N3C)O2)c1,11.1%
12,CO[C@H]1CN(C)C(=O)c2ccc(NC(=O)C3CC3)cc2OC[C@H](C)N(Cc2ccncc2)C[C@@H]1C,-31.5%
13,CO[C@@H]1CN(C)C(=O)c2ccc(NS(C)(=O)=O)cc2OC[C@@H](C)N(C(=O)CC2CC2)C[C@@H]1C,16.2%
14,CCCC#Cc1ccc2c(c1)O[C@@H](CN(C)C(=O)c1ccccc1F)[C@H](C)CN([C@H](C)CO)S2(=O)=O,-85.1% (active)
15,O=C(NC[C@H]1CC[C@@H]2[C@@H](CN2S(=O)(=O)c2ccccc2F)O1)C1CCCCC1,81.8%
16,CCC(=O)N1CC2(CN(Cc3cccnc3)C2)c2c(n(C)c3cc(OC)ccc23)[C@@H]1CO,-20.9%
17,CCCC(=O)N1CC2(CN(C(=O)NC(C)C)C2)c2c([nH]c3cc(OC)ccc23)[C@@H]1CO,16.5%
18,O=C1CN(Cc2ccc(F)cc2)C[C@H]2[C@@H](c3ccc(Br)cc3)[C@H](CO)N12,-35.6%
19,C[C@@H]1CCCCO[C@H](CN(C)C(=O)Nc2ccc(C(F)(F)F)cc2)[C@H](C)CN([C@H](C)CO)C(=O)c2cc(NC(=O)Nc3ccc(C(F)(F)F)cc3)ccc2O1,-80.3% (active)
20,COc1ccc(NC(=O)N[C@@H]2CC[C@H](CCn3cc(-c4ccc(OC)cc4)nn3)O[C@@H]2CO)cc1,-56.9%
21,CC(C)NC(=O)Nc1ccc2c(c1)C(=O)N([C@H](C)CO)C[C@H](C)[C@H](CN(C)C(=O)Nc1ccc(C(F)(F)F)cc1)OCCCC[C@@H](C)O2,1.85%
